Only some compounds are listed: those with a hit (about 3.3% of all), similar ones and a draw of the others.
SMARCA2 activ: activators of SMARCA2 function; MG213 cells, MMTV-luciferase reporter, dexamethasone, overnight; activation, % at 9.1 µM; 370,000 compounds, 1% hits; AID 652017; in the data active means activation above about 7.8%
esBAF inh: blocks esBAF chromatin remodeling in mouse ES cells. AID 602393. Bmi1-luciferase knock-in reporter, 24 h; 100% = twice the neutral-well signal. reporter increase, % at 12.5 µM. 350,000 compounds, 2% hits; in the data active means activation above about 40%;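 further: a rise in the Bmi1 reporter signal indicates esBAF inhibition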
697 NFkB inh: lowers PMA/ionomycin-induced NF-kB signal in 697 B cells. 697 B-cell NF-kB luciferase reporter, 16 h. inhibition, % at 4 µM. 330,000 compounds, 0.33% hits; in the data active means inhibition above about 35%
Gli-Sufu block: antagonists of Gli-Sufu signaling; Sufu-KO-LIGHT fibroblasts, Gli luciferase reporter luminescence; inhibition, % at 5 µM; 340,000 compounds, 0.74% hits;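 active means inhibition above about 55%, limit read from the data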
Jurkat NFkB inh: inhibitors of the PMA/ionomycin-induced NF-kB reporter in Jurkat cells | PMA/ionomycin-induced NF-kB luciferase reporter, luminescence | inhibition, % at 4 µM | 330,000 compounds, 0.53% hits; in the data active means inhibition above about 50%
Jurkat NFkB conf: inhibitors of the PMA/ionomycin-induced NF-kB reporter in Jurkat cells, retest; shares compounds with Jurkat NFkB inh; Jurkat NF-kB luciferase, 16 h; inhibition, % at 4 µM; 2,700 compounds, 27% hits;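 active means inhibition reaching about 45% at 4 µM in either replicate, limit read from the data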
Large screens that a line does not name were inactive (follow-up assays come after a bar, where shown).

Cc1ccc2c(c1)sc(-c1ccc(N(C)C)cc1)[n+]2C	Gli-Sufu block 56, Jurkat NFkB inh 93 | Jurkat NFkB conf 73
COc1ccc(S(=O)(=O)N(C)C[C@H]2OCCCC[C@H](C)Oc3ccc(NS(=O)(=O)c4cn(C)cn4)cc3C(=O)N([C@H](C)CO)C[C@H]2C)cc1	none (no result: SMARCA2 activ, 697 NFkB inh, Gli-Sufu block, Jurkat NFkB inh)
Cc1noc(C)c1NC(=O)N(C)C[C@H]1OCCCC[C@H](C)Oc2ccc(NS(=O)(=O)c3cn(C)cn3)cc2C(=O)N([C@@H](C)CO)C[C@H]1C	none (no result: SMARCA2 activ, 697 NFkB inh, Gli-Sufu block, Jurkat NFkB inh)
CCOc1ccc(C(=O)O/N=C(\N)c2ccccn2)cc1	none
CCS(=O)(=O)c1ncc(Cl)c(C(=O)Nc2ccc(S(=O)(=O)N(C)c3ccccc3)cc2)n1	Jurkat NFkB inh 75 | Jurkat NFkB conf inactive
COCc1nnc(NC(=O)CCCCCN2C(=O)c3ccccc3C2=O)s1	none
O=C(C[C@H]1CC[C@@H]2[C@H](COC[C@@H](O)CN2Cc2ccc(Oc3ccccc3)cc2)O1)Nc1nccs1	none (no result: SMARCA2 activ, 697 NFkB inh, Gli-Sufu block, Jurkat NFkB inh)
C[C@@H]1CN([C@@H](C)CO)S(=O)(=O)c2ccc(C#Cc3ccccc3F)cc2O[C@H]1CN(C)CC1CCOCC1	none (no result: SMARCA2 activ, 697 NFkB inh, Gli-Sufu block, Jurkat NFkB inh)
COc1cc(OC)cc(C(=O)Nc2cccc3c2CCCC3)c1	none
Clc1ccc(Cn2ncc3c(NCc4ccccc4)ncnc32)c(Cl)c1	Jurkat NFkB inh 65 (no result: esBAF inh, Gli-Sufu block) | Jurkat NFkB conf inactive
CCN(Cc1ccccc1)c1ccc(/C=N/N=C(N)N)cc1	Jurkat NFkB inh 61 (no result: esBAF inh) | Jurkat NFkB conf inactive
CC(C(=O)O/N=C(\N)c1ccccn1)c1ccc([N+](=O)[O-])cc1 (stereo not given)	none (no result: esBAF inh)
Oc1c(-c2cc(-c3ccco3)[nH]n2)ccc2ccccc12	esBAF inh 65 | Jurkat NFkB conf inactive
COc1ccc(NC(=O)N(C)C[C@H]2OCCCC[C@H](C)Oc3ccc(NS(=O)(=O)c4ccccc4)cc3C(=O)N([C@H](C)CO)C[C@@H]2C)cc1	none (no result: SMARCA2 activ, 697 NFkB inh, Gli-Sufu block, Jurkat NFkB inh)
Cc1ccc(C(=O)n2c3ccccc3c3ccccc32)cc1	Jurkat NFkB inh 54 (no result: esBAF inh) | Jurkat NFkB conf inactive
N/C(=N\OCc1ccc([N+](=O)[O-])cc1)c1ccccn1	Jurkat NFkB inh 60 (no result: SMARCA2 activ, esBAF inh) | Jurkat NFkB conf 65

Assay outcomes: PubChem, several laboratories
